From PubChem BioAssay (Tox21)
Results filed as inconclusive are left out. Entries that show only a call come without a potency. Unmarked numbers belong to inactive results. Calls of active or inactive are those of the source. Unless noted, calls come from the whole dose curve; as a rule, active = well fitted curve in the direction sought with a large enough effect in the repeat runs; inconclusive = weak or mixed curves; inactive = no such curve, though single readings can be large; an effect the other way counts as inactive or inconclusive.

Columns and labels:
[1] = qHTS assay to identify small molecule agonists of the peroxisome proliferator-activated receptor delta (PPARd) signaling pathway - cell viability counter screen (AID 743211); note: nearly all actives have a fitted effect of over 55% in size
In short: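 PPARd-bla HEK293H cells (3000/well) were pre-incubated 5 h at 37 C, then exposed to compound for 17 h at 37 C. After 2 h with LiveBLAzer substrate, CellTiter-Glo was added to the same wells; luminescence read after 30 min at room temperature.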

[2] = target: Peroxisome proliferator-activated receptor delta (Homo sapiens) (UniProt Q03181); assay: qHTS assay to identify small molecule agonists of the peroxisome proliferator-activated receptor delta (PPARd) signaling pathway (AID 743212; calls by dose curve)
Chain of Peroxisome proliferator-activated receptor delta (Homo sapiens) (Q03181 whole entry, looked up): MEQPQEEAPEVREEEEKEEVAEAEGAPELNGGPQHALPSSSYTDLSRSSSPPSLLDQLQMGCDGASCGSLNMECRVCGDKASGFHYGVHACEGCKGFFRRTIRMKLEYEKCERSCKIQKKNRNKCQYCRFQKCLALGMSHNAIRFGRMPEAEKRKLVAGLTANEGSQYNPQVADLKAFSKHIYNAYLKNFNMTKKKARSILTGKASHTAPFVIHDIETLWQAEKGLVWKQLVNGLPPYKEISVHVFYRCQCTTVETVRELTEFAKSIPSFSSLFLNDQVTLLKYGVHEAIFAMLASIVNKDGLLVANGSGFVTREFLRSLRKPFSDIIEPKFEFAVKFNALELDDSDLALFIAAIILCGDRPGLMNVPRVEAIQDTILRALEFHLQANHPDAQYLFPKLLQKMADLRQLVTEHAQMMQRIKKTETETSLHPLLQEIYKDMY
In short: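 GeneBLAzer PPARd UAS-bla HEK293H cells (beta-lactamase reporter under UAS control), plated and rested 5 h at 37 C, then exposed to compounds in DMSO at 37 C; LiveBLAzer B/G FRET substrate added, 2 h room temperature, fluorescence read.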

[3] = qHTS assay to identify small molecule antagonists of the peroxisome proliferator-activated receptor delta (PPARd) signaling pathway - cell viability counter screen (AID 743213); note: nearly all actives have a fitted effect of over 50% in size
In short: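 Agonist-stimulated (L165041, 300 nM final) HEK293H PPARd UAS-bla cells are exposed to compounds for 17 h at 37 C, and ATP-based luminescence (CellTiter-Glo) from the same wells reports cytotoxicity.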

[4] = qHTS assay to identify small molecule agonists of the farnesoid-X-receptor (FXR) signaling pathway - cell viability counter screen (AID 743218); note: nearly all actives have a fitted effect of over 45% in size; note: potency is the fitted concentration of half-maximal effect
In short: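 FXR-UAS-bla HEK 293T cells exposed to compounds for 16 h at 37C. Cytotoxicity read in the same wells by CellTiter-Glo luminescence after 30 min at room temperature, following the beta-lactamase FRET read.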

[5] = qHTS assay to identify small molecule antagonists of the farnesoid-X-receptor (FXR) signaling pathway - cell viability counter screen (AID 743221; active = well fitted cell-killing curve with a large enough effect in the repeat runs, not every such curve was filed as active; note: nearly all actives have a fitted effect of over 50% in size)
In short: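 GeneBLAzer FXR-UAS-bla HEK 293T cells, compound plus chenodeoxycholic acid (50 uM final), 16 h at 37 C. CellTiter-Glo added to the same wells after the beta-lactamase read; luminescence read after 30 min at room temperature as viability.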

[6] = target: Vitamin D3 receptor (Homo sapiens) (UniProt P11473); assay: qHTS assay to identify small molecule agonists of the vitamin D receptor (VDR) signaling pathway (AID 743222; calls by dose curve)
Chain of Vitamin D3 receptor (Homo sapiens) (P11473 whole entry, looked up): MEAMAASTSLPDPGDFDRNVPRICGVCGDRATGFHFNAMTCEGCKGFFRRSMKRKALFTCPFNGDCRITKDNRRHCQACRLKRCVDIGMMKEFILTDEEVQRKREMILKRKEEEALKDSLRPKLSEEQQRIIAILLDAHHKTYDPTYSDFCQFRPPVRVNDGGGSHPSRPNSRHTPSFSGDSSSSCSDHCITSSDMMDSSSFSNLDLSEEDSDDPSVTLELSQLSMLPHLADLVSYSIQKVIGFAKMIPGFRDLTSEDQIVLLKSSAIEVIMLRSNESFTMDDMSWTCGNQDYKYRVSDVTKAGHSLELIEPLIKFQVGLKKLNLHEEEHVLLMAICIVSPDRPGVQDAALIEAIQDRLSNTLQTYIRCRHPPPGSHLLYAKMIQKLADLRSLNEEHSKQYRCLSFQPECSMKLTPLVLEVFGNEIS
In short: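 VDR-bla cells plated 4 h at 37 C, then exposed to compounds for 16 h at 37 C. Beta-lactamase reporter activity measured by fluorescence after 2 h room-temperature loading with LiveBLAzer B/G FRET substrate.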

[7] = target: Vitamin D3 receptor (Homo sapiens) (UniProt P11473); assay: qHTS assay to identify small molecule antagonists of the vitamin D receptor (VDR) signaling pathway (AID 743223; active = well fitted inhibition curve with a large enough effect in the signal ratio in the repeat runs, not every such curve was filed as active; the % refers to the signal ratio)
In short: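 VDR-bla cells were treated with compound plus 3 nM final 1alpha,25-dihydroxyvitamin D3 for 16 h at 37C. Beta-lactamase reporter read by B/G FRET substrate fluorescence after 2 h at room temperature. qHTS format.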

[8] = target: Bile acid receptor (Homo sapiens) (UniProt Q96RI1); assay: qHTS assay to identify small molecule antagonists of the farnesoid-X-receptor (FXR) signaling pathway (AID 743217; active = well fitted inhibition curve with a large enough effect in the signal ratio in the repeat runs, not every such curve was filed as active; the % refers to the signal ratio)
Chain of Bile acid receptor (Homo sapiens) (Q96RI1 whole entry, looked up): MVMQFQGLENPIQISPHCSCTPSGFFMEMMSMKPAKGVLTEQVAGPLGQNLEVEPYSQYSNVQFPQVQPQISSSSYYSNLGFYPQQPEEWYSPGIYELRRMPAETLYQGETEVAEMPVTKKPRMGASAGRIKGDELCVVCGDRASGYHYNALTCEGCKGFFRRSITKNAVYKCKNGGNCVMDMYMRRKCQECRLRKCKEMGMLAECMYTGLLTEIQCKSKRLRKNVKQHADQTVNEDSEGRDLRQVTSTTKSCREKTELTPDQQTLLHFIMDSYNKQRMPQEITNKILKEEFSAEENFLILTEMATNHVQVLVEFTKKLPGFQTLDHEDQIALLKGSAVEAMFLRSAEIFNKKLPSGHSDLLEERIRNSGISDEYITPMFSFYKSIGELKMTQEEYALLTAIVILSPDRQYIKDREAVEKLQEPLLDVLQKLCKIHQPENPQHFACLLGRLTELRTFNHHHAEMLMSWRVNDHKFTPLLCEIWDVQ
In short: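 FXR-UAS-bla HEK 293T cells (beta-lactamase reporter) given compound plus chenodeoxycholic acid (50 uM final), 16 h at 37C. LiveBLAzer B/G FRET substrate added for 2 h at room temperature; fluorescence read.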

[9] = target: Bile acid receptor (Homo sapiens) (UniProt Q96RI1); assay: qHTS assay to identify small molecule agonists of the farnesoid-X-receptor (FXR) signaling pathway (AID 743220; active = well fitted activation curve with a large enough effect in the signal ratio in the repeat runs, not every such curve was filed as active; the % refers to the signal ratio)
In short: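 Beta-lactamase reporter under UAS control in GeneBLAzer FXR HEK 293T cells (5000/well) measured with LiveBLAzer FRET substrate after 2 h at room temperature. Compound exposure lasted 16 h at 37C.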

[10] = target: Peroxisome proliferator-activated receptor delta (Homo sapiens) (UniProt Q03181); assay: qHTS assay to identify small molecule antagonists of the peroxisome proliferator-activated receptor delta (PPARd) signaling pathway (AID 743215; active = well fitted inhibition curve with a large enough effect in the signal ratio in the repeat runs, not every such curve was filed as active; the % refers to the signal ratio; note: series mostly up to about 62 µM)
In short: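 PPARd-bla HEK293H cells (UAS-bla reporter) preincubated 5 h, then given compound plus 300 nM final L165041 agonist for 17 h at 37 C. Beta-lactamase activity read by LiveBLAzer B/G FRET substrate fluorescence after 2 h at room temperature.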

SMILES | Potency [1] | Potency [2] | Potency [3] | Potency [4] | Potency [5] | outcome [6] | outcome [7] | outcome [8] | outcome [9] | outcome [10]
CC(C)=CCC[C@H](C)CCO | inactive | inactive | inactive | inactive | inactive |  |  |  |  | 
O=[N+]([O-])c1ccc(Cl)cc1Cl | inactive | inactive | inactive | inactive | inactive |  |  |  |  | 
O=C1c2ccccc2C(=O)C1c1ccc2ccccc2n1 | inactive | inactive | inactive | inactive | inactive | inactive | inactive |  |  | 
CCCCCCCCCCCC(=O)OCC | inactive | inactive | inactive | inactive | inactive | inactive | inactive |  |  | 
Cc1ccccc1CCO | inactive | inactive | inactive |  | inactive | inactive |  | inactive | inactive | 
CCC(C(=O)O)c1ccc(N2Cc3ccccc3C2=O)cc1 (stereo not drawn) | inactive | inactive | inactive | inactive | inactive | inactive | inactive |  |  | inactive
CCCCCCOC(=O)c1ccccc1 | inactive | inactive | inactive | 30.9 µM (active) |  | inactive | inactive | inactive |  | 
O=C1OC(=O)C2CC=CCC12 (stereo not drawn) | inactive | inactive | inactive |  | inactive | inactive | inactive |  |  | inactive
Cc1c(-c2cccnc2)c2ccccc2n1CCCCC(=O)O | inactive |  | inactive | inactive |  | inactive | inactive | inactive | inactive | inactive
CCCCC(CC)COCCC#N (stereo not drawn) | inactive | inactive |  | inactive | inactive | inactive |  |  |  | 
COc1ccc(C(=O)c2ccc(C)cc2)c(O)c1 | inactive | inactive |  |  | inactive |  |  |  |  | inactive
O=C(OCCCCCOC(=O)c1ccccc1)c1ccccc1 | inactive |  | inactive | inactive | inactive |  |  |  |  | inactive
CC[C@H](NC(C)C)[C@H](O)c1ccc(O)c2[nH]c(=O)ccc12 | inactive |  | inactive | inactive | inactive |  |  |  |  | inactive
COc1cc(CNC(=O)CCCC/C=C/C(C)C)ccc1O | inactive |  | inactive | inactive |  |  | inactive |  | inactive | inactive
CCCCCCCCCCCCCCCCN | inactive |  | inactive | inactive | inactive | inactive | inactive | inactive | inactive | inactive
N#Cc1ccc(CC(=O)c2cccc(C(F)(F)F)c2)cc1 | inactive | inactive | inactive | inactive |  | inactive |  |  |  | 
CCCCCCCCCCCCCCCCC(=O)O | inactive |  | inactive | inactive | inactive | inactive |  | inactive | inactive | inactive
